Source: article PMC5540273 (PLoS ONE, 2017)
Like-named read-outs stand apart in the source and are kept apart here.

Legend:
[1] = system: FGFR1; conditions: concentration: 1 μM, replicates: in singlicate; n = 1
[2] = system: FGFR2; conditions: concentration: 1 μM, replicates: in singlicate; n = 1
[3] = system: FGFR3; conditions: concentration: 1 μM, replicates: in singlicate; n = 1
[4] = system: FGFR4; conditions: concentration: 1 μM, replicates: in singlicate; n = 1
[5] = system: FGR; conditions: concentration: 1 μM, replicates: in singlicate; n = 1
[6] = system: FLT1; conditions: concentration: 1 μM, replicates: in singlicate; n = 1
[7] = system: FLT3-autoinhibited; conditions: concentration: 1 μM, replicates: in singlicate; n = 1
[8] = system: FLT3; conditions: concentration: 1 μM, replicates: in singlicate; n = 1
[9] = system: FLT4; conditions: concentration: 1 μM, replicates: in singlicate; n = 1
[10] = system: FRK; conditions: concentration: 1 μM, replicates: in singlicate; n = 1
[11] = system: FYN; conditions: concentration: 1 μM, replicates: in singlicate; n = 1
[12] = system: GAK; conditions: concentration: 1 μM, replicates: in singlicate; n = 1
[13] = system: T1, GCN2(Kin.Dom.2,S808G); conditions: concentration: 1 μM, replicates: in singlicate; n = 1
T1 construct: gene EIF2AK4

[14] = system: GRK1; conditions: concentration: 1 μM, replicates: in singlicate; n = 1
[15] = system: T2, GRK2; conditions: concentration: 1 μM, replicates: in singlicate; n = 1
T2 construct: gene ADRBK1

[16] = system: T3, GRK3; conditions: concentration: 1 μM, replicates: in singlicate; n = 1
T3 construct: gene ADRBK2

[17] = system: GRK4; conditions: concentration: 1 μM, replicates: in singlicate; n = 1
[18] = system: GRK7; conditions: concentration: 1 μM, replicates: in singlicate; n = 1
[19] = system: GSK3A; conditions: concentration: 1 μM, replicates: in singlicate; n = 1
[20] = system: GSK3B; conditions: n = 1
[21] = concentration: 1 μM, replicates: in singlicate
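Further: KINOMEscan kinase panel screen.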

Structure (SMILES): Cl.Cl.NCC(NC(=O)c1cc(-c2ccccc2)c(-c2ccnc3[nH]ccc23)s1)c1ccccc1 (centres unmarked) [GSK1321561]
- %Inh [1]: 15%
- %Inh [2]: 14%
- %Inh [3]: 19%
- %Inh [4]: 0%
- %Inh [5]: 35%
- %Inh [6]: 10%
- %Inh [7]: 0%
- %Inh [8]: 0%
- %Inh [9]: 2%
- %Inh [10]: 72%
- %Inh [11]: 59%
- %Inh [12]: 86%
- %Inh [13]: 0%
- %Inh [14]: 9%
- %Inh [15]: 0%
- %Inh [16]: 15%
- %Inh [17]: 0%
- %Inh [18]: 25%
- %Inh [19]: 31%
- %Inh [20, 21]: 26%

Structure (SMILES): CCS(=O)(=O)c1ccc(OC)c(Nc2nccc(-c3c(-c4cccc(NC(=O)c5c(F)cccc5F)c4)nn4ncccc34)n2)c1 [GSK326180]
- %Inh [1]: 0%
- %Inh [2]: 0%
- %Inh [3]: 16%
- %Inh [4]: 16%
- %Inh [5]: 64%
- %Inh [6]: 90%
- %Inh [7]: 0%
- %Inh [8]: 0%
- %Inh [9]: 29%
- %Inh [10]: 61%
- %Inh [11]: 53%
- %Inh [12]: 0%
- %Inh [13]: 8%
- %Inh [14]: 0%
- %Inh [15]: 0%
- %Inh [16]: 17%
- %Inh [17]: 0%
- %Inh [18]: 0%
- %Inh [19]: 12%
- %Inh [20, 21]: 2%

Structure (SMILES): COc1cc2c(cc1OCCN1CCNCC1)ncc1c3ccc(C#N)cc3[nH]c21
- %Inh [1]: 0%
- %Inh [2]: 16%
- %Inh [3]: 21%
- %Inh [4]: 0%
- %Inh [5]: 2%
- %Inh [6]: 6%
- %Inh [7]: 95.8%
- %Inh [8]: 98.5%
- %Inh [9]: 0%
- %Inh [10]: 0%
- %Inh [11]: 3%
- %Inh [12]: 99.3%
- %Inh [13]: 92.5%
- %Inh [14]: 3%
- %Inh [15]: 0%
- %Inh [16]: 34%
- %Inh [17]: 88%
- %Inh [18]: 0%
- %Inh [19]: 0%
- %Inh [20, 21]: 26%

Structure (SMILES): COc1cc(Nc2nccc(N3CCC(NC(=O)c4cc5ccccc5s4)C3)n2)cc(OC)c1OC (centres unmarked) [GSK1379760]
- %Inh [1]: 0%
- %Inh [2]: 0%
- %Inh [3]: 18%
- %Inh [4]: 0%
- %Inh [5]: 23%
- %Inh [6]: 36%
- %Inh [7]: 3%
- %Inh [8]: 33%
- %Inh [9]: 26%
- %Inh [10]: 9%
- %Inh [11]: 8%
- %Inh [12]: 27%
- %Inh [13]: 4%
- %Inh [14]: 0%
- %Inh [15]: 0%
- %Inh [16]: 17%
- %Inh [17]: 19%
- %Inh [18]: 0%
- %Inh [19]: 0%
- %Inh [20, 21]: 4%

Structure (SMILES): Nc1n[nH]c2cnc(-c3ccccc3)cc12 [SB-642124]
- %Inh [1]: 2%
- %Inh [2]: 35%
- %Inh [3]: 16%
- %Inh [4]: 13%
- %Inh [5]: 32%
- %Inh [6]: 0%
- %Inh [7]: 0%
- %Inh [8]: 0%
- %Inh [9]: 8%
- %Inh [10]: 10%
- %Inh [11]: 25%
- %Inh [12]: 13%
- %Inh [13]: 11%
- %Inh [14]: 0%
- %Inh [15]: 0%
- %Inh [16]: 42%
- %Inh [17]: 10%
- %Inh [18]: 0%
- %Inh [19]: 40%
- %Inh ([20]; 1 µM): 25%

Structure (SMILES): C[C@@H](Oc1cc(-n2cnc3cc(-c4ccnc(NCCS(C)(=O)=O)c4)ccc32)sc1C(N)=O)c1ccccc1Cl [GSK907232]
- %Inh [1]: 66%
- %Inh [2]: 88%
- %Inh [3]: 81%
- %Inh [4]: 22%
- %Inh [5]: 44%
- %Inh [6]: 63%
- %Inh [7]: 29%
- %Inh [8]: 98.1%
- %Inh [9]: 96.6%
- %Inh [10]: 18%
- %Inh [11]: 14%
- %Inh [12]: 64%
- %Inh [13]: 71%
- %Inh [14]: 0%
- %Inh [15]: 0%
- %Inh [16]: 39%
- %Inh [17]: 82%
- %Inh [18]: 0%
- %Inh [19]: 0%
- %Inh [20, 21]: 16%

Structure (SMILES): O=C(NC1CCN(c2ccnc(Nc3ccc(F)cc3)n2)C1)c1cc2ccccc2s1 (centres unmarked) [GSK1379716]
- %Inh [1]: 0%
- %Inh [2]: 3%
- %Inh [3]: 16%
- %Inh [4]: 13%
- %Inh [5]: 25%
- %Inh [6]: 20%
- %Inh [7]: 0%
- %Inh [8]: 0%
- %Inh [9]: 3%
- %Inh [10]: 18%
- %Inh [11]: 26%
- %Inh [12]: 13%
- %Inh [13]: 7%
- %Inh [14]: 3%
- %Inh [15]: 14%
- %Inh [16]: 33%
- %Inh [17]: 0%
- %Inh [18]: 0%
- %Inh [19]: 0%
- %Inh [20, 21]: 20%

Structure (SMILES): Cc1occc1-c1ncc(OC[C@@H](N)Cc2c[nH]c3ccccc23)cc1-c1ccc2[nH]nc(C)c2c1.O=C(O)C(F)(F)F [GSK682037]
- %Inh [1]: 6%
- %Inh [2]: 0%
- %Inh [3]: 1%
- %Inh [4]: 0%
- %Inh [5]: 77%
- %Inh [6]: 11%
- %Inh [7]: 0%
- %Inh [8]: 0%
- %Inh [9]: 3%
- %Inh [10]: 57%
- %Inh [11]: 86%
- %Inh [12]: 82%
- %Inh [13]: 0%
- %Inh [14]: 3%
- %Inh [15]: 0%
- %Inh [16]: 0%
- %Inh [17]: 62%
- %Inh [18]: 43%
- %Inh [19]: 64%
- %Inh [20, 21]: 55%

Structure (SMILES): CN1CCN(CCCNc2nccc(-c3c(-c4ccc(F)cc4)nn4cc(C(F)(F)F)ccc34)n2)CC1 [GW621581]
- %Inh [1]: 25%
- %Inh [2]: 0%
- %Inh [3]: 0%
- %Inh [4]: 0%
- %Inh [5]: 6%
- %Inh [6]: 33%
- %Inh [7]: 0%
- %Inh [8]: 0%
- %Inh [9]: 16%
- %Inh [10]: 5%
- %Inh [11]: 0%
- %Inh [12]: 78%
- %Inh [13]: 4%
- %Inh [14]: 0%
- %Inh [15]: 4%
- %Inh [16]: 0%
- %Inh [17]: 8%
- %Inh [18]: 0%
- %Inh [19]: 25%
- %Inh [20, 21]: 3%

Structure (SMILES): O=C(Nc1n[nH]c2nc(-c3ccc(O)cc3)ccc12)C1CC1 [SB-710363]
- %Inh [1]: 0%
- %Inh [2]: 0%
- %Inh [3]: 0%
- %Inh [4]: 0%
- %Inh [5]: 11%
- %Inh [6]: 16%
- %Inh [7]: 18%
- %Inh [8]: 82%
- %Inh [9]: 0%
- %Inh [10]: 0%
- %Inh [11]: 0%
- %Inh [12]: 8%
- %Inh [13]: 0%
- %Inh [14]: 34%
- %Inh [15]: 0%
- %Inh [16]: 16%
- %Inh [17]: 20%
- %Inh [18]: 13%
- %Inh [19]: 98.8%
- %Inh ([20]; 1 µM): 95.6%
